# Source: PubChem BioAssay (NCATS)
# Inconclusive results are not listed. Entries that show only a call come without a potency. Values without a mark were called inactive. The source made the active and inactive calls. Unless noted, calls come from the whole dose curve.
# How the values were obtained:
# [1] = Primary qHTS for inhibitors of SARS-S pseudo-typed particle cell entry (AID 1479145); details: SARS-S pseudotyped particle cell entry, luciferase reporter; series mostly up to 57.1 µM; note: nearly all actives have a fitted effect of over 45% in size; note: potency is the fitted concentration of half-maximal effect
# [2] = Primary qHTS for Huh7 cytotoxicity: counterscreen for inhibitors of MERS-S pseudotyped particle cell entry (AID 1479147); details: cell viability read-out; series mostly up to 57.1 µM; note: potency is the fitted concentration of half-maximal effect
# [3] = Primary qHTS for inhibitors of MERS-S pseudo-typed particle cell entry (AID 1479149); details: MERS-S pseudotyped particle entry, luciferase; series mostly up to 57.1 µM; note: nearly all actives have a fitted effect of over 60% in size; note: potency is the fitted concentration of half-maximal effect
# [4] = Primary qHTS for Vero E6 cytotoxicity: counterscreen for inhibitors of SARS-S pseudo-typed particle cell entry (AID 1479150); details: cell viability; series mostly up to 57.1 µM
# [5] = Confirmatory qHTS for VERO E6 Cytotoxicity Assay: Counterscreen for SARS-CoV-2 CPE Assay (AID 1508605); details: cell viability luminescence; series mostly up to 20 µM; note: nearly all actives have a fitted effect of over 60% in size; note: potency is the fitted concentration of half-maximal effect
# [6] = Primary qHTS for inhibitors of La Crosse Virus (LACV) - induced cell death in SH-SY5Y cells (AID 1508616; active = well fitted inhibition curve with a large enough effect;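 note: top concentration of the series differs between compounds; higher means more rescue of cells from virus-induced death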); details: SH-SY5Y LACV cytopathicity rescue, ATP luminescence, 6 d; series mostly up to 4.29 µM
# Procedure, shortened: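 Rescue of virus-induced death was read as ATPLite luminescence after 6 days at 37C, scaled between DMSO wells with LACV and without virus. Cells were SH-SY5Y, 6000/well, infected at 0.01 MOI after compound addition.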
# [7] = Confirmatory qHTS for activators (rescue) of SARS-CoV-2 Cytopathic Effect (CPE) (AID 1508606); details: Vero E6 SARS-CoV-2 CPE rescue, viability luminescence; series mostly up to 20 µM; note: potency is the fitted concentration of half-maximal effect; nearly all actives have a fitted effect of over 70% in size
structure (smiles),measurement,setting,value
Cc1ccc(-c2cc(C(F)(F)F)nn2-c2ccc(S(N)(=O)=O)cc2)cc1,Potency,[1],inactive
same,Potency,[2],inactive
same,Potency,[3],inactive
same,Potency,[4],inactive
same,Potency,[5],inactive
CO/N=C(\C(=O)N[C@@H]1C(=O)N2C(C(=O)O)=C(CSc3nc(=O)c(O)nn3C)CS[C@H]12)c1csc(N)n1,Potency,[1],inactive
same,Potency,[2],inactive
same,Potency,[3],inactive
same,Potency,[4],inactive
COc1cc(C(=O)NCc2ccc(OCCN(C)C)cc2)cc(OC)c1OC,Potency,[1],inactive
same,Potency,[2],inactive
same,Potency,[3],inactive
same,Potency,[4],inactive
Nc1[nH]c(=O)ncc1F,Potency,[1],inactive
same,Potency,[2],inactive
same,Potency,[4],inactive
Cc1ccc(C)c(OCCCC(C)(C)C(=O)O)c1,Potency,[1],inactive
same,Potency,[2],inactive
same,Potency,[3],inactive
same,Potency,[4],inactive
CN(C)[C@@H]1C(=O)C(C(N)=O)=C(O)[C@@]2(O)C(=O)C3=C(O)c4c(O)cccc4[C@@](C)(O)[C@H]3C[C@@H]12,Potency,[1],inactive
same,Potency,[2],inactive
same,Potency,[3],inactive
same,Potency,[4],inactive
same,Potency,[6],inactive
CC(=O)O[C@]1(C(C)=O)CC[C@H]2[C@@H]3C=C(C)C4=CC(=O)CC[C@]4(C)[C@H]3CC[C@@]21C,Potency,[1],inactive
same,Potency,[2],inactive
same,Potency,[4],inactive
CCC[C@H](N[C@@H](C)C(=O)N1[C@H](C(=O)O)C[C@@H]2CCCC[C@@H]21)C(=O)OCC,Potency,[1],inactive
same,Potency,[2],inactive
same,Potency,[4],inactive
CC[C@@]1(O)C(=O)OCc2c1cc1n(c2=O)Cc2cc3c(CN(C)C)c(O)ccc3nc2-1,Potency,[1],3.16 µM (active)
same,Potency,[2],inactive
same,Potency,[4],inactive
CNS(=O)(=O)Cc1ccc2[nH]cc(CCN(C)C)c2c1,Potency,[1],inactive
same,Potency,[2],inactive
same,Potency,[3],inactive
same,Potency,[4],inactive
O=C1CCC(N2C(=O)c3ccccc3C2=O)C(=O)N1 (stereo not drawn),Potency,[1],inactive
same,Potency,[2],inactive
same,Potency,[3],inactive
same,Potency,[4],inactive
CCOC(=O)N1CCC(=C2c3ccc(Cl)cc3CCc3cccnc32)CC1,Potency,[1],inactive
same,Potency,[2],inactive
same,Potency,[4],inactive
Cc1cnc(C(=O)NCCc2ccc(S(=O)(=O)NC(=O)NC3CCCCC3)cc2)cn1,Potency,[1],inactive
same,Potency,[2],inactive
same,Potency,[3],inactive
same,Potency,[4],inactive
O=C1c2cccc3c2[C@H](CCC3)CN1[C@@H]1CN2CCC1CC2,Potency,[1],inactive
same,Potency,[2],inactive
same,Potency,[4],inactive
CCCC(CCC)C(=O)O,Potency,[1],inactive
same,Potency,[2],inactive
same,Potency,[4],inactive
N[C@@H](C(=O)N[C@@H]1C(=O)N2C(C(=O)O)=C(Cl)CS[C@H]12)c1ccccc1,"activity change, negative = inhibition",[1],-16.1% [at 11.4 µM]
same,outcome,[2],inactive [at 11.4 µM]
same,outcome,[3],inactive [at 11.4 µM]
same,outcome,[4],inactive [at 11.4 µM]
Cc1c(O)cccc1C(=O)N[C@@H](CSc1ccccc1)[C@H](O)CN1C[C@H]2CCCC[C@H]2C[C@H]1C(=O)NC(C)(C)C,Potency,[1],inactive
same,Potency,[2],inactive
same,Potency,[3],inactive
same,Potency,[4],inactive
same,Potency,[5],12.6 µM (active)
same,Potency,[7],3.16 µM (active)
Cn1cnc([N+](=O)[O-])c1Sc1ncnc2nc[nH]c12,Potency,[1],inactive
same,Potency,[2],inactive
same,Potency,[4],inactive
CC(C)NCC(O)COc1ccc(CCOCC2CC2)cc1 (stereo not drawn),Potency,[1],inactive
same,Potency,[2],inactive
same,Potency,[3],inactive
same,Potency,[4],inactive
O[C@@H]1CO[C@H]2[C@@H]1OC[C@@H]2O,Potency,[1],inactive
same,Potency,[2],inactive
same,Potency,[3],inactive
same,Potency,[4],inactive
NC(=O)NO,Potency,[1],inactive
same,Potency,[2],inactive
same,Potency,[3],inactive
same,Potency,[4],inactive
COc1ccccc1Oc1c(NS(=O)(=O)c2ccc(C(C)(C)C)cc2)nc(-c2ncccn2)nc1OCCO,Potency,[1],inactive
same,Potency,[2],inactive
same,Potency,[4],inactive
CN1CCC[C@@H]1Cc1c[nH]c2ccc(CCS(=O)(=O)c3ccccc3)cc12,Potency,[2],inactive
same,Potency,[3],inactive
same,Potency,[4],inactive
O[C@@H](c1cc(C(F)(F)F)nc2c(C(F)(F)F)cccc12)[C@H]1CCCCN1,Potency,[1],inactive
same,Potency,[3],inactive
Nc1nc(N)c2nc(-c3ccccc3)c(N)nc2n1,Potency,[1],inactive
same,Potency,[3],inactive
same,Potency,[4],inactive
CN1CCC[C@@H]1CCO[C@](C)(c1ccccc1)c1ccc(Cl)cc1,Potency,[1],10 µM (active)
same,Potency,[3],4.47 µM (active)
same,Potency,[4],inactive
same,Potency,[5],inactive
same,Potency,[7],10 µM (active)
Cc1ccc(-n2[nH]c(C)c(N=Nc3cccc(-c4cccc(C(=O)O)c4)c3O)c2=O)cc1C,Potency,[1],inactive
same,Potency,[4],inactive
CN1CCN(CCCN2c3ccccc3Sc3ccc(Cl)cc32)CC1,Potency,[1],22.4 µM (active)
same,Potency,[4],inactive
same,Potency,[5],20 µM (active)
CCN(CC)CCNC(=O)c1c(C)[nH]c(/C=C2\C(=O)Nc3ccc(F)cc32)c1C,Potency,[2],31.6 µM (active)
same,Potency,[3],11.2 µM (active)
Cn1c(=O)c2c(ncn2CC(O)CO)n(C)c1=O (stereo not drawn),Potency,[1],inactive
same,Potency,[2],inactive
same,Potency,[4],inactive
COc1c(C)c2c(c(O)c1C/C=C(\C)CCC(=O)O)C(=O)OC2,Potency,[1],inactive
same,Potency,[4],inactive
Cc1ccc(NC(=O)c2ccc(CN3CCN(C)CC3)cc2)cc1Nc1nccc(-c2cccnc2)n1,Potency,[1],12.6 µM (active)
same,Potency,[2],inactive
same,Potency,[4],inactive
same,Potency,[5],inactive
same,Potency,[7],8.91 µM (active)
